pCIP destab: compounds decreasing mouse p/CIP protein stability | decrease of EGFP signal, % at 10 µM | F442A p/CIP-EGFP cells, EGFP fluorescence, 16 h | 0.01% of 290,000 active;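 active = EGFP signal decrease of at least 30% at 10 µM or well 3 SD below plate mean, unless failing retest; inactive = the rest, including hits failing retest or dose response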
NadD block: blocks S. aureus nicotinate mononucleotide adenylyltransferase. purified NadD enzyme, colorimetric absorbance read-out. 0.78% of 360,000 active. inhibition, % at 20 µM; in the data active = inhibition above about 26%
PHOSPHO1 block: PHOSPHO1 (human) inhibition; AID 1565; Q8TCT1; 1.1% of 290,000 active; recombinant PHOSPHO1, absorbance phosphatase assay; inhibition, % at 13.3 µM; in the data active = inhibition above about 60%
Target sequence (Q8TCT1 whole entry, looked up): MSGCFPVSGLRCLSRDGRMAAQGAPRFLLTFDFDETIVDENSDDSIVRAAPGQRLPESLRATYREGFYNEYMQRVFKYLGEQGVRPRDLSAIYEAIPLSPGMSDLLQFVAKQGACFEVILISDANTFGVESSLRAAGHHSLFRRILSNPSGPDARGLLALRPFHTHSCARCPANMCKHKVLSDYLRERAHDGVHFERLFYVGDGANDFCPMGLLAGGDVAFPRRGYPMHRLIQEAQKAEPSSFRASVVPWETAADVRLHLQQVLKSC
SUMO HTRF inh: inhibitors of human SUMOylation (UBC9). inhibition, % at 35 µM. HTRF SUMOylation assay, SAE1/SAE2 + UBC9, in vitro. 0.36% of 290,000 active; in the data active = inhibition above about 50%, passing the limit was not always enough
Target sequence (P63279 whole entry, looked up): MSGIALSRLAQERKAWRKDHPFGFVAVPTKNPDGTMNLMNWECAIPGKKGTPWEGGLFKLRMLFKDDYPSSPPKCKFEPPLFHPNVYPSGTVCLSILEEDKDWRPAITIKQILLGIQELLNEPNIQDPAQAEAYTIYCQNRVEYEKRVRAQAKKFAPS
* hit, by the source's call. An excerpt weighted towards active compounds, which were near 1.8% of everything screened.

COc1ccc(C2C(C#N)=C(SCC(=O)Nc3ccc(C)cc3)NC3=C2C(=O)CC(C)(C)C3)cc1 (centres undefined) was read as pCIP destab -15, NadD block 2, PHOSPHO1 block 89* and SUMO HTRF inh 9.
`CCCN1CCN(CCCNC(=S)Nc2ccc3nc(N4CCN(CC)CC4)cc(C)c3c2)CC1` gave pCIP destab 80*, NadD block -7, PHOSPHO1 block 37 and SUMO HTRF inh 14.
`Cc1cc(-c2sccc2C)nc(-n2cccc2)n1` gave pCIP destab -14, NadD block -1, PHOSPHO1 block 24 and SUMO HTRF inh 30.
O=C(CCCCCn1c(=S)[nH]c2ccc(N3CCOCC3)cc2c1=O)NCc1ccc(Cl)cc1 was read as pCIP destab -1, NadD block 5, PHOSPHO1 block -81 and SUMO HTRF inh 24.
Screening COc1ccc([C@H]2C[C@H](O)C[C@@H](CCn3cc(-c4ccccc4)nn3)O2)cc1 returned NadD block -6.
Screening O=C(CSc1nnc(-c2cnccn2)n1Cc1ccco1)c1ccccc1 returned pCIP destab 1, NadD block -3, PHOSPHO1 block 90* and SUMO HTRF inh 6.
O=[N+]([O-])c1cc2c(c(CSc3nnc(Nc4ccccc4)s3)c1)OCOC2 was read as pCIP destab -12, NadD block 4, PHOSPHO1 block 100* and SUMO HTRF inh 3.
`O=C1C2C3CCC(C3)C2C(=O)N1c1ccc(OS(=O)(=O)c2ccccc2)cc1` (centres undefined) gave pCIP destab -17, NadD block -6, PHOSPHO1 block 60* and SUMO HTRF inh -2.
CN(C)CCN(Cc1ccccc1)C(c1ccnc2ccccc12)c1nnnn1-c1ccc2c(c1)OCCO2 (centres undefined) was read as NadD block -10.
Cc1c(C(=O)NN2CCN(C)CC2)cccc1[N+](=O)[O-] was read as pCIP destab 0, NadD block 1, PHOSPHO1 block 60* and SUMO HTRF inh 22.
`CCOc1ccc(OCC(=O)c2c(O)c3ccccc3oc2=O)cc1` gave pCIP destab -13, NadD block 0, PHOSPHO1 block 68* and SUMO HTRF inh 25.
Screening Cc1ccnc(NC(c2cccnc2)c2ccc3cccnc3c2O)c1 (centres undefined) returned pCIP destab -9, NadD block 8, PHOSPHO1 block -122 and SUMO HTRF inh -60.
`CC(=O)c1ccc(OCc2cn(CC(=O)c3ccc(O)cc3)nn2)cc1` gave NadD block 0.
C=CCOC(=O)C1=C(C)NC(SCC(N)=O)=C(C#N)C1c1cccs1 (centres undefined) was read as pCIP destab -7, NadD block 5, PHOSPHO1 block 16 and SUMO HTRF inh -14.
Cc1cccc(C)c1NC(=S)N/N=C1\CC2CC=CC12 (centres undefined) was read as pCIP destab 4, NadD block 8, PHOSPHO1 block -70 and SUMO HTRF inh 3.
`CCCc1nc2ccccc2c(C(=O)OC2CCOC2=O)c1CC` (centres undefined) gave pCIP destab 1, NadD block -2, PHOSPHO1 block 66* and SUMO HTRF inh 1.
Screening COc1ccc(N2C(=O)CC(Sc3ncn[nH]3)C2=O)c(OC)c1 (centres undefined) returned pCIP destab -7, NadD block 2, PHOSPHO1 block 92* and SUMO HTRF inh 7.
`CCNC(=O)C1(C)CCCN1C(=O)c1ccc(C#N)cc1` (centres undefined) gave NadD block -3.
`O=C(OCC(=O)N1CCc2ccccc2C1)c1cccs1` gave pCIP destab 0, NadD block -5, PHOSPHO1 block 65* and SUMO HTRF inh 1.
Cc1ccc(C)c(NC(=O)COC(=O)c2cccc(S(=O)(=O)N3CCCC3)c2)c1 was read as NadD block 2.
`N#Cc1cc2cc(Cl)ccc2[nH]c1=O` gave NadD block -4.
COc1ccc(-c2nc(CS(=O)CC(=O)NC3CCCCCC3)c(C)o2)cc1 (centres undefined) was read as pCIP destab -1, NadD block -17, PHOSPHO1 block 65* and SUMO HTRF inh 6.
CC(C)C(=O)N(c1cc2sc(=O)oc2c2ccccc12)S(=O)(=O)c1cccs1 was read as pCIP destab 9, NadD block -1, PHOSPHO1 block 92* and SUMO HTRF inh 12.
Screening S=c1[nH]nc(Nc2cccc(Cl)c2)s1 returned pCIP destab 6, NadD block -3, PHOSPHO1 block 80* and SUMO HTRF inh 6.
For O=[N+]([O-])c1ccc(NNC(=S)Nc2ccccc2)cc1 the results were pCIP destab -13, NadD block 4, PHOSPHO1 block 86* and SUMO HTRF inh 1.
CC1(C(=O)N2Cc3ccccc3C2)CCN1C(=O)C1(c2ccc(Cl)cc2)CC1 (centres undefined) was read as NadD block -2.
For CCCCn1c(N)c(N(CCC(C)C)C(=O)c2c(CC)noc2C)c(=O)[nH]c1=O the results were NadD block -5.
For CCOc1cc(/C=N/N=C(\N)c2nonc2N)cc(Br)c1OCc1cccc2ccccc12 the results were pCIP destab 2, NadD block 16, PHOSPHO1 block 15 and SUMO HTRF inh 56*.
`CCNC(=S)NNC(=O)CC(C)C` gave pCIP destab -3, NadD block -3, PHOSPHO1 block 6 and SUMO HTRF inh 0.
`C[N+](C)(C)C/C=C1/COCO1` gave pCIP destab -4, NadD block 6, PHOSPHO1 block 90* and SUMO HTRF inh 6.
Screening Cc1ccc(S(=O)(=O)CCC(=O)OCC(=O)Nc2cccc(S(=O)(=O)N3CCCCC3)c2)cc1 returned NadD block -10.
Screening COc1ccccc1C(=O)Nc1ccc(NC(=O)C2CCCCC2)nc1 returned pCIP destab 0, NadD block -6, PHOSPHO1 block 19 and SUMO HTRF inh 2.

Bioassay records (PubChem BioAssay)
